Experimental data: the supplement of paper PMC3724861
This excerpt belongs to a sample that is enriched for hits. No count for the full screen is at hand. A number with no mark means an inactive call.

The sequences below were run on T1, Caupolican (Caup) homeodomain DNA-binding domain (assay: PBM E-score (8-mer, recovered from the published 9-mer minima) (E-score (dimensionless, -0.5 to 0.5)); Drosophila protein; higher = stronger relative binding preference, active = 0.31 or more).
T1 sequence: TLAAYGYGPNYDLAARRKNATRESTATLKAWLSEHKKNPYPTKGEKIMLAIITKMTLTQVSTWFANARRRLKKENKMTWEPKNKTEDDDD
Protocol: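 Protein binding microarray (PBM): in vitro transcribed/translated Caupolican (Caup) homeodomain DNA-binding domain (residues 214-303) applied at 100 nM to a universal 8-mer PBM array (Agilent AMADID 015681). The 8-mer enrichment score (E-score, range -0.5 to 0.5) was computed, and each 9-mer score is the minimum E-score of its two constituent 8-mers. The E-score is the same for a 9-mer and its reverse complement; 0.31 is the stated binding threshold.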

Row | Sequence | PBM E-score
1 | GCTCCAGC | -0.186
2 | ACATTACT | 0.227
3 | ACATGTCG | 0.416 (active)
4 | TATTGTCA | 0.225
5 | CTGTAGTA | 0.348 (active)
6 | ATCTTCTG | -0.0212
7 | CACACGAA | 0.0926
8 | ACGACAAT | 0.186
9 | GACCGAGA | -0.103
10 | ATTAGTGC | 0.105
11 | GACACGAC | 0.347 (active)
12 | GGTCCGAC | -0.0703
13 | CTTGTATC | 0.34 (active)
14 | CCCACTAG | -0.195
15 | AATTACTA | 0.179
16 | GGACAACA | 0.336 (active)
17 | ACATCAAT | 0.316 (active)
18 | GGTATTGA | 0.058
19 | AATGACAG | 0.219
20 | TGTACACA | 0.407 (active)
21 | AACATCTC | 0.254
22 | GTTCAACA | 0.198
23 | CTTTGACA | 0.223

Row | Sequence | PBM E-score
24 | ATCTACAT | 0.29
25 | TATCTAGA | 0.0449
26 | AGCGGGGG | -0.28
27 | GAACATCC | 0.295
28 | CATATTTA | 0.178
29 | GACATAAC | 0.325 (active)
30 | TAGGTACA | 0.271
31 | GCTCGTGA | -0.064
32 | TGCGACAA | 0.148
33 | CGGTGTCA | 0.193
34 | GAATAGTC | -0.00141
35 | AGCAGTCG | -0.15
36 | AGTCATTG | 0.121
37 | ACATAAAT | 0.318 (active)
38 | CCATATTC | 0.011
39 | ACTGCCTG | -0.0684
40 | ATGTGTAG | 0.193
41 | ATATTACG | 0.16
42 | CCCATGTC | 0.309
43 | TGCATGAA | 0.126
44 | AGCGCGGC | -0.184
45 | GTACAGAA | 0.136
46 | CTGTTCAA | 0.0792

Row | Sequence | PBM E-score
47 | GAATGACA | 0.259
48 | ATGTTAGG | 0.219
49 | AACCGGCG | -0.0557
50 | GTGTACAC | 0.389 (active)
51 | AGATGCTG | -0.00229
52 | CACACCGA | 0.0554
53 | AATGTACC | 0.192
54 | AACGAGGA | 0.0777
55 | CGAAGGTC | -0.156
56 | CTGTATAA | 0.186
57 | TAATGTAA | 0.315 (active)
58 | TAGTTACA | 0.311 (active)
59 | AGCACTAA | -0.00029
60 | GTTAAACA | 0.339 (active)
61 | ACGTAATG | 0.16
62 | ACACATAA | 0.291
63 | ATGCGAAA | 0.0128
64 | TATGTCCA | 0.214
65 | CATATCTC | 0.0782
66 | ATGAGTTC | 0.0362
67 | ATGCATGC | 0.107
68 | ACAGGTAT | 0.203
69 | GTGTAGTA | 0.357 (active)

Row | Sequence | PBM E-score
70 | CAAGTAAG | 0.0621
71 | ACTCGGGA | -0.117
72 | CATGTTAC | 0.42 (active)
73 | CCTCCGCA | -0.12
74 | ACAACTCT | 0.147
75 | CCGTGTAA | 0.35 (active)
76 | ATGGGTCG | -0.0702
77 | AAACATCC | 0.258
78 | AACAAAAA | 0.141
79 | ATTGTAAA | 0.246
80 | CTGTATCA | 0.15
81 | ATTTTACA | 0.305
82 | GTTGTGTA | 0.298
83 | CTGATTTA | 0.138
84 | GTAGTACA | 0.346 (active)
85 | GGGCGCAA | -0.179
86 | CCCTTTCA | -0.126
87 | ACATGGTA | 0.418 (active)
88 | ATGACACA | 0.259
89 | CTCTGTTA | 0.107
90 | CGACATGC | 0.386 (active)
91 | ACCGCGTC | -0.0819
92 | GTTTACAA | 0.343 (active)

Row | Sequence | PBM E-score
93 | AGATCATC | 0.12
94 | AATCGTGC | 0.105
95 | CTTAGACA | 0.0709
96 | ACTACATC | 0.33 (active)
97 | AAGCACCG | -0.0685
98 | TATTGTAA | 0.275
99 | CGGTCATA | -0.0654
100 | CAACAACC | 0.238
101 | CTGTTGAC | 0.137
102 | CGTAGTAA | 0.145
103 | AGGTGTTG | 0.125
104 | CCTACATA | 0.153
105 | GCATGTCA | 0.44 (active)
106 | ATCAGTCC | -0.143
107 | ACTATGTG | 0.131
108 | CTGACTGC | -0.0466
109 | CATGTCGA | 0.412 (active)
110 | AATTACGT | 0.122
111 | GTGACATA | 0.312 (active)
112 | CTTGTCGA | 0.303
113 | AGCTCATC | -0.167
114 | AAATAACT | 0.19
115 | CCTGAGCG | -0.215
